Screening results: PubChem BioAssay, Center for Chemical Genomics, University of Michigan
The sample as a whole holds a higher share of hits than the screen did.
Dicer inh = inhibitors of human Dicer processing of pre-microRNA; cat-ELCCA pre-miR-21 Dicer processing, chemiluminescence; hits give high values; 6% of 47,000 active; z-score at 25 µM; Q9UPY3; AID 1347074; in the data active = z-score above about 3, passing the limit was not always enough;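 note: higher signal means more uncleaved substrate so more Dicer inhibition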
Hits are given with their value; – = inactive.

SMILES	Dicer inh
Nc1nc(SCC(=O)NCCO)nc2sc3c(c12)CCCC3	–
Cn1c(=O)c2c(nc3n(CC4CCCO4)c(-c4ccc(Cl)cc4)cn23)n(C)c1=O (centres undefined)	–
CCOC(=O)c1cc(C)ccc1NC(=S)Nc1ccc(Cl)cc1C	–
O=C(CC1Sc2ccccc2NC1=O)Nc1ccc2c(c1)OCO2 (centres undefined)	3.9
CC1(C)CC(=O)C(C(C2=C(O)CC(C)(C)CC2=O)c2cccc(O)c2O)C(=O)C1 (centres undefined)	4.26
O=C1CC(/C=C/c2ccccc2)Cc2nc(N3CCN(c4ccccn4)CC3)ncc21 (centres undefined)	–
Cc1ccc(CN2C(=O)c3oc4ccc(Cl)cc4c(=O)c3C2c2ccc(O)cc2)cc1 (centres undefined)	–
Fc1cccc(Cl)c1CN1CCN(CCCNc2nc(-c3ccccc3)ns2)CC1	–
CCc1c(C)sc(NC(=O)c2cc3n(n2)C(C(F)(F)F)CC(c2ccco2)N3)c1C#N (centres undefined)	4
CSc1nc(-c2ccccc2)nc(Sc2ccc(Cl)cc2Cl)c1C#N	–
CCc1ccc(C2OC3(C(=O)c4ccccc4C3=O)C3C(=O)N(c4cccc(F)c4)C(=O)C23)cc1 (centres undefined)	–
Cc1cc(O/C=C/C(=O)c2ccc(Br)cc2)ccc1Cl	–
CCOC(=O)C1=C(C)NC2=C(C(=O)CCC2)C1c1ccc(OC)c(OC)c1 (centres undefined)	–
Cc1nn(C)c(Cl)c1S(=O)(=O)Nc1ccc(Oc2ccc(F)cc2)cc1	3.2
O=c1[nH]c(=O)n(C2O[C@H](CO)[C@@H](O)[C@H]2O)cc1Br (some centres undefined)	–
Cc1ccc(NC(=O)/C=N/O)cc1Cl	–
C=CCOc1ccc(/C(O)=C2/C(=O)C(=O)N(CCOC)C23C(=O)N(CC)c2ccccc23)cc1 (centres undefined)	–
CCCCC#Cc1cncc(-c2n[nH]c(=S)n2C)c1	–
O=C1c2cccc3c(N4CCOCC4)ccc(c23)C(=O)N1CCO	–
CCOC(=O)c1sc2nc(C)cc(C)c2c1N	–
O=C(Nc1nccs1)c1cc2ccccc2c(=O)s1	–
c1ccc(CCc2nnc3c4c5c(sc4ncn23)CCCC5)cc1	–
NC(=O)C1CCN(C(=S)NC2CC3C=CC2C3)CC1 (centres undefined)	–
Cc1ccc(C2CC(C(F)(F)F)n3ncc(C(=O)Nc4ccc5c(c4)OCO5)c3N2)cc1 (centres undefined)	–
O=C1CC(c2ccc3c(c2)OCO3)c2c(n[nH]c2-c2ccc(Cl)cc2)N1 (centres undefined)	–
SMILES	Dicer inh
OCCNC(=S)NC1CCCCCC1	–
O=S(=O)(NCc1cccc(Cl)c1)c1sc(Br)cc1Br	–
O=C(COC(=O)c1ccc(F)c(Cl)c1)c1ccc(Cl)cc1	–
COC(=O)c1sc(N2C(=O)c3oc4ccccc4c(=O)c3C2c2ccc(OC)c(OC)c2)nc1C (centres undefined)	–
Cc1cc2ncc(-c3ccnc(SCC(=O)c4ccc(Cl)cc4)n3)c(C)n2n1	–
C#CCN1C(=O)C(O)(CC(=O)c2ccc(C)cc2C)c2ccccc21 (centres undefined)	–
COc1ccc(C(=O)/C=C/Oc2ccc(Cl)cc2)cc1	4.4
Cc1ccnc(NC(c2cccc(F)c2)c2ccc3ccc(C)nc3c2O)c1 (centres undefined)	6.1
Cc1cn(C(=O)Nc2ccc(Cl)cc2)nc1-c1cccs1	–
CCCCCCC(=O)Oc1ccc(N2C(=O)CCC2=O)cc1	–
O=C1C(=O)N(Cc2cccnc2)C(c2ccccc2Cl)/C1=C(\O)c1ccccc1 (centres undefined)	–
Cn1c(=O)c2c(nc(OCC3CCCCO3)n2Cc2ccc(F)cc2)n(C)c1=O (centres undefined)	–
O=C1CC(c2ccccc2Cl)Cc2c1cnn2-c1nc2ccccc2[nH]1 (centres undefined)	–
COC(=O)c1cnc(Sc2ccccc2NC(=O)Nc2cc(Cl)cc(Cl)c2)c([N+](=O)[O-])c1	–
CCCCC1(O)CC(c2ccc(OC)cc2)NC(c2ccc(OC)cc2)C1C (centres undefined)	3.2
CCSCCOC(=O)C1=C(C)NC2=C(C(=O)CCC2)C1c1ccc(CC)cc1 (centres undefined)	–
C=C(C)CSc1nc2sc3c(c2c(=O)[nH]1)CCCC3	–
COc1ccccc1NC(=S)NCC(C)(C)C(=O)O	–
C#CC(CC)(CC)NC(=O)/C=C\C(=O)O	–
COc1nc2c(c(-c3ccc(C(F)(F)F)cc3)c1C#N)CCc1ccccc1-2	–
CC(C)(C)NC(=S)Nc1ccccc1C(F)(F)F	–
COC(=O)c1cc2cc(CC(=O)c3ccc(O)cc3O)ccc2o1	–
COc1ccc(C2C(C#N)=C3N=C(N)c4ccccc4N3C3=C2C(=O)CC(C)(C)C3)cc1OC (centres undefined)	8.2
Cc1ccc(C(=O)NC(=O)c2ccccc2O)cc1	–
Cc1ccc2cc(-c3noc(C)n3)c(=O)[nH]c2c1	–
SMILES	Dicer inh
COC(=O)c1ccc(C2c3c(oc4cc(C)c(C)cc4c3=O)C(=O)N2CCCN2CCOCC2)cc1 (centres undefined)	–
COc1ccc(COC(=O)C2=C(C)NC3=C(C(=O)CC(C)(C)C3)C2c2ccc(OC)c(O)c2)cc1 (centres undefined)	–
CCCCCc1nc2ccccc2[nH]1	–
C=CCOC(=O)c1sc(NC(=O)c2sc3ccccc3c2Cl)nc1C	–
CN(C)c1ccc(/C=C2\C(=O)Nc3ccccc32)cc1	–
COC(=O)[C@H]1OC(O)[C@H](O)[C@@H](O)[C@H]1O (some centres undefined)	5.8
Oc1cccc(N2Cc3ccccc3C2)c1	4.4
Cc1ccn2c(-c3csc(Nc4ccc(N(C)C)cc4)n3)c(C)nc2c1	5.5
